Activity calls are given as the source filed them. How the source made its calls: active means hit-call score of the fitted dose curve at least 0.9, where 1 is the maximum; inactive means score below 0.9.
What was measured:
[1] = BSK_BT_PBMCCytotoxicity: PBMC Cytotoxicity Assessment in the BioMAP Diversity Plus: BT Assay (AID 2284225); settings: primary human B cells with PBMC;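 further: PBMC viability measured by Alamar Blue dye reduction fluorescence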
Procedure, shortened: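 Viability by Alamar Blue reduction (6 h, ex/em 546/580 nm) after 90 h culture of SEB/TSST-1-activated PBMC (20 ng/mL each) given compound 1 h before activation. DMSO served as baseline for curve fitting.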

[2] = read-out: Secreted IgG (sIgG), gene 3500; assay: BSK_BT_sIgG: BioMAP Diversity Plus: BT Assay for Secreted IgG (sIgG) Biomarker Activity (AID 2284226); settings: primary human B cells with PBMC
Procedure, shortened: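 Cells (B cells with peripheral blood mononuclear cells) are dosed, cultured 24 h, then supernatant IgG is measured by ELISA. DMSO serves as negative control; curves are fitted for signal increase.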

[3] = BSK_BT_Bcell_Proliferation: Viability Assessment in the BioMAP Diversity Plus: BT Assay for B cell Proliferation (AID 2284227); settings: primary human B cells with PBMC
Procedure, shortened: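 Human B cell/PBMC co-culture; test chemical added; 72 h; TCA fix (10%), 0.1% SRB stain, A560 for total protein as a proliferation read-out; positive-direction fit vs DMSO baseline.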

[4] = read-out: Interleukin 6 (IL6), IL6 (gene 3569); assay: BSK_BT_xIL6: BioMAP Diversity Plus: BT Assay for Interleukin 6 (IL6) Biomarker Activity (AID 2284228); settings: primary human B cells with PBMC
Procedure, shortened: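 B cells and peripheral blood mononuclear cells (human primary co-culture) were dosed with chemical, and after 24 h IL-6 released into the medium was measured by Luminex xMAP. Responses were analysed as gain of signal over DMSO control.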

[5] = read-out: Interleukin 17A (IL17A), IL17A (gene 3605); assay: BSK_BT_xIL17A: BioMAP Diversity Plus: BT Assay for Interleukin 17A (IL17A) Biomarker Activity (AID 2284229); settings: primary human B cells with PBMC
Procedure, shortened: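 Secreted IL-17A was the measured endpoint, read by Luminex xMAP multiplex in supernatants of a human B cell/PBMC co-culture harvested 24 h after chemical dosing. Signal increase relative to DMSO defined activity.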

[6] = read-out: Tumor necrosis factor (Homo sapiens) (UniProt P01375); assay: BSK_BT_xTNFa: BioMAP Diversity Plus: BT Assay for Tumor necrosis factor alpha (TNF-alpha) Biomarker Activity (AID 2284230); settings: primary human B cells with PBMC
Procedure, shortened: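 Read-out: Luminex xMAP quantitation of secreted TNF-alpha from a B cell/PBMC co-culture 24 h after compound addition. Signal analysed relative to DMSO vehicle, positive fitting direction.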

[7] = read-out: Vascular cell adhesion molecule 1 (VCAM1), VCAM1 (gene 7412); assay: BSK_MyoF_VCAM1: BioMAP Diversity Plus: MyoF Assay for Vascular cell adhesion molecule 1 (VCAM1) Biomarker Activity (AID 2284231); settings: primary human lung fibroblasts
Procedure, shortened: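 ELISA read-out of VCAM-1 on human lung fibroblasts 24 h after chemical treatment, with positive-direction curve fitting relative to DMSO controls. Parallel cultures were stained with sulforhodamine B for total protein to flag overt cytotoxicity.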

Measured: AC50

Chain of Tumor necrosis factor (Homo sapiens) (P01375 whole entry, looked up): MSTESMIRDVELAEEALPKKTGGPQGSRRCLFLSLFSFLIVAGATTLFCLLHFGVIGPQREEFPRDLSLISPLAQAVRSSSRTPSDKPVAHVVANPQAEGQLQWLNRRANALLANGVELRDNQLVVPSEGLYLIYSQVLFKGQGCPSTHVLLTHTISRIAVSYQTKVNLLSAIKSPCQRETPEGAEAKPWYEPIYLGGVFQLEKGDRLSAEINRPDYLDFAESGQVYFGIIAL

CCCCCCCCCCCCCCCCCC[N+](C)(C)Cc1ccccc1
active: [1] 4.83 µM | [2] 0.66 µM | [3] 1.88 µM | [4] 6.37 µM | [5] 0.792 µM | [6] 3.16 µM | [7] 2.72 µM

NC(=NCCCCCCN=C(N)/N=C(\N)Nc1ccc(Cl)cc1)/N=C(\N)Nc1ccc(Cl)cc1
active: [1] 13.7 µM | [2] 2.87 µM | [3] 9.19 µM | [4] 8.83 µM | [5] 4.09 µM | [6] 8.79 µM | [7] 4.99 µM

COC1=CC(=O)C[C@@H](C)[C@]12Oc1c(Cl)c(OC)cc(OC)c1C2=O
active: [2] 30.9 µM | [3] 37.3 µM | [6] 20 µM
inactive: all other assays above

Source: PubChem BioAssay (EPA / NIEHS)
